Source: PubChem BioAssay
HSF1 activator – HSF-1 activators, primary screen, NIH3T3-HGL cells, MG132 stress, luminescence, single point. NIH3T3-HGL HSF-1 luciferase reporter, 8 h; 100% = twice DMSO control signal. activation, % at 9 µM. actives 1.7% (n = 300,000). AID 504408, 2011;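 active means mean replicate activation of at least 50% with a set share of replicates each reaching 50%; inconclusive means only one of those two conditions met; inactive means mean below 50% and too few replicates reaching it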;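 further: 0% = median of the neutral control wells and 100% = twice that signal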
MITF act – activators of MITF-driven TRPM1 promoter reporter, primary screen, cell-based, SK-MEL-5, luciferase, single point | SK-MEL-5 TRPM1-promoter luciferase, 24 h; % of positive control, neutral wells = 0 | activation, % at 12.5 µM | actives 0.75% (n = 300,000) | AID 588334, 2011;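 active means mean activation of at least 80% with every replicate also reaching 80%; inconclusive means mean reaches 80% but some replicate falls short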;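 further: 0% = neutral control wells and 100% = parthenolide positive control wells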
HSF1 inh – HSF1 inhibitors in luciferase reporter cells, primary screen, cell-based, NIH3T3, luminescence | NIH3T3-HGL HSE-luciferase, MG132-induced, luminescence 8 h; hits give low values | activity change, negative = inhibition, % at 7.5 µM (by protocol) | actives 0.77% (n = 300,000) | AID 2098, 2009;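 active means more than half of replicate wells show activity change below -50%, luminescence cut by over half; inconclusive means some wells, but at most half, below -50%; inactive means no replicate well below -50%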;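 further: luciferase reports HSF-1 transcriptional activity via heat shock element; 0% = median of DMSO wells and -100% = zero luminescence signal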
esBAF inh – Bmi1 luciferase reporter increase in mESCs, primary screen, esBAF inhibitor project, mouse ES cells, Bmi1 luciferase knock-in, single point | reporter increase, % at 12.5 µM | AID 602393, 2012 | 24 h; 100% = twice the neutral-well signal | actives 2% (n = 350,000); in the data active means activation above about 40%; inconclusive means no clear call, values can overlap the other calls;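 further: 0% = median of the plate's neutral control wells and 100% = double that signal; a rise in the Bmi1 reporter signal indicates esBAF inhibition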
Wnt act – Wnt/beta-catenin pathway activators, primary screen, cell-based, plate reader, single point | activation, % at 9.35 µM | Wnt/beta-catenin reporter cell assay, activator | actives 1.2% (n = 300,000) | AID 743398, 2014; in the data active means activation above about 30%, passing the limit was not always enough; inconclusive means no clear call, values can overlap the other calls;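 further: 0% = neutral control wells and 100% = positive control wells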
* marks the source's active call; other numbers are inactive results. Shown are actives, neighbours in structure and some others; about 3.8% of the full set was active somewhere.

Results for CC(CCc1ccccc1)NC(=S)NC(=O)c1ccco1 (stereo unspecified) ?
HSF1 activator: 16; MITF act: 7; HSF1 inh: 6; Wnt act: 0

Results for CCCCCNC(=O)C1CCC(Cn2c(=S)[nH]c3ccccc3c2=O)CC1 (stereo unspecified) ?
HSF1 activator: 85*; MITF act: -10; HSF1 inh: 28; esBAF inh: 2; Wnt act: -2

Results for CCN(CC(=O)NCc1ccc(F)cc1)C(=O)c1ccc(COc2ccccc2)cc1 ?
HSF1 activator: 7; MITF act: 45; HSF1 inh: 6; esBAF inh: 57*; Wnt act: 0

How did O=C(C[C@@H]1CC[C@H]2[C@@H](COC[C@@H](O)CN2C(=O)Nc2ccccc2)O1)NCCCN1CCOCC1 do in these assays?
esBAF inh: 11

Results for Nc1ncccc1OCc1ccc(Br)cc1 ?
HSF1 activator: 21; MITF act: 102*; HSF1 inh: 12; Wnt act: 6

What do the screens show for `COc1ccc(-c2cnnc(N/N=C/c3ccc(O)cc3)n2)cc1`?
HSF1 activator: 101*; MITF act: 9; HSF1 inh: 76; Wnt act: 0

What do the screens show for `COc1ccc2nc(/N=C(\N)NC(=O)N3c4ccccc4Sc4ccccc43)nc(C)c2c1`?
HSF1 activator: -2; MITF act: -1; HSF1 inh: 5; Wnt act: -3

How did Cc1ccccc1OCC(=O)NCCCNC(=O)c1cccnc1 do in these assays?
HSF1 activator: 56*; MITF act: 8; HSF1 inh: 14; esBAF inh: -6; Wnt act: 0

What do the screens show for `CC1=CN2C(=N)/C(=C/c3ccc([N+](=O)[O-])o3)C(=O)N=C2S1`?
HSF1 activator: 75*; MITF act: -89; HSF1 inh: 53; Wnt act: 0

What do the screens show for `Cc1noc(C)c1S(=O)(=O)Nc1ccc2c(c1)C(=O)N([C@H](C)CO)C[C@@H](C)[C@@H](CN(C)CC1CC1)O2`?
esBAF inh: 2

Results for Cc1c(C(=O)Nc2nnc(C3CC3)s2)oc2c(Cl)cccc12 ?
HSF1 activator: -6; MITF act: -18; HSF1 inh: -3; Wnt act: 2

Results for COc1cc2c(cc1OC)-c1cc(Nc3ccccc3)nc(=O)n1CC2 ?
HSF1 activator: -2; HSF1 inh: 1; Wnt act: 45*

Results for O=C(O)CC1=C(O)C(=O)N(c2ccccc2)C1c1ccccc1 (stereo unspecified) ?
HSF1 activator: 27; MITF act: -5; HSF1 inh: -5; esBAF inh: 3; Wnt act: 1

Results for COc1cc(NC(=O)Cn2ncc(Cl)c(Cl)c2=O)c(C)cc1[N+](=O)[O-] ?
HSF1 activator: -93; MITF act: -103; HSF1 inh: -93*; Wnt act: 0

What do the screens show for `CC(/C=N/NC(=O)c1cccs1)=C\c1ccccc1`?
HSF1 activator: 43; MITF act: 99*; HSF1 inh: 28; esBAF inh: 38; Wnt act: 10

What do the screens show for `COc1ccc(CC(N)c2csc(NC(=O)Nc3ccc(OC)cc3)n2)cc1` (stereo unspecified)?
esBAF inh: 5; Wnt act: -1

Results for COc1ccc(NC(=O)c2coc(C)c2)cc1 ?
HSF1 activator: 25; HSF1 inh: 3; esBAF inh: 74*; Wnt act: 10

How did Cc1cc(C)n2nc(C(=O)Nc3nccs3)nc2n1 do in these assays?
HSF1 activator: 21; MITF act: 59; HSF1 inh: 5; esBAF inh: 17

What do the screens show for `COc1ccc(NC(=S)N/C(=N/CS(=O)(=O)c2ccccc2)c2ccccc2)cc1`?
HSF1 activator: 18; MITF act: 21; HSF1 inh: -2; esBAF inh: -3; Wnt act: 37*

What do the screens show for `Cc1sc(NC(=O)c2sc3nc4c(C)cccc4cc3c2N)c(C#N)c1C`?
HSF1 activator: -15; HSF1 inh: -4; esBAF inh: -2

Results for CCCc1cn(CC[C@H]2CC[C@@H](NS(=O)(=O)c3ccc(-c4ccccc4)cc3)[C@H](CO)O2)nn1 ?
esBAF inh: 10

What do the screens show for `O=C1CC(N2C(=O)/C(=C/C=C/c3ccccc3)SC2=S)C(=O)N1c1ccccc1` (stereo unspecified)?
HSF1 activator: 83*; MITF act: 8; HSF1 inh: 28; Wnt act: -1

What do the screens show for `O=C(Nc1cccc(O)c1)c1ccc(Br)c(S(=O)(=O)N2CCCCC2)c1`?
HSF1 activator: -15; MITF act: 33; HSF1 inh: -3; esBAF inh: 66*; Wnt act: -11

Results for O=C(c1ccc(COc2ccc(Cl)cc2)cc1)N1CCCCC1 ?
HSF1 activator: 54*; MITF act: 10; HSF1 inh: 29; esBAF inh: 11; Wnt act: 7

Results for Cn1nc(-c2ccccn2)nc2c(=O)n(C)c(=O)nc1-2 ?
HSF1 activator: -94; MITF act: -103; HSF1 inh: -94*; esBAF inh: -27; Wnt act: -22

What do the screens show for `COc1cccc2cc(C(=O)Nc3ccccc3C)/c(=N/NS(=O)(=O)c3ccccc3)oc12`?
HSF1 activator: 7; MITF act: -11; HSF1 inh: 3; esBAF inh: 3; Wnt act: -2

How did c1cnc2c(OCc3nc4ccccc4[nH]3)cccc2c1 do in these assays?
HSF1 activator: 68*; MITF act: 70; HSF1 inh: 27; esBAF inh: inconclusive; Wnt act: 26

Results for CC(C)n1cc(/C=N/NC(=O)COc2cccc3cccnc23)c2ccccc21 ?
HSF1 activator: 78*; MITF act: 7; HSF1 inh: 22; Wnt act: -1

What do the screens show for `Cc1ccc(-n2c(C)cc(C(=O)COC(=O)c3ccc[nH]c3=O)c2C)cc1C`?
HSF1 activator: -20; MITF act: 6; HSF1 inh: -14; Wnt act: 13

What do the screens show for `O=C(C[C@H]1CC[C@@H]2[C@H](COC[C@@H](O)CN2C(=O)Nc2ccccc2)O1)NCCCN1CCOCC1`?
esBAF inh: 3

Results for COc1ccc(-c2cc(C(=O)N3CCN(Cc4ccccc4)CC3)no2)cc1OC ?
HSF1 activator: 1; MITF act: 13; HSF1 inh: 1; esBAF inh: -4

What do the screens show for `CC1=C(C(=O)Nc2ccc(CC(=O)NCc3ccc(OC(C)C)cc3)cc2)SCCO1`?
HSF1 activator: 4; MITF act: 6; HSF1 inh: -8; esBAF inh: 46*; Wnt act: -7

What do the screens show for `Cc1ccc(C2=NS(=O)(=O)N(C)C(C(=O)NC(C)c3ccccc3)=C2)cc1` (stereo unspecified)?
HSF1 activator: 13; HSF1 inh: 5; esBAF inh: -7; Wnt act: 0
